Bioassay records (PubChem BioAssay)
HIF-2a inh: blocks HIF-2a reporter activity; actives 0.72% (n = 360,000); 786-0 RCC cells HIF-2a reporter, luciferase luminescence, overnight; AID 624352; inhibition, % at 18.8 µM;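 active = inhibition of the luminescence signal of 40% or more relative to plate controls, in a single-dose primary screen at 18.75 µM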
Shn3 3UTR inh: Schnurri-3 reporter inhibition in Clone20 osteoblasts; Clone20 osteoblast Shn3 3'UTR firefly luciferase, 24 h; inhibition, % at 12.5 µM; actives 0.52% (n = 360,000);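 active = mean inhibition of at least 75% with every replicate also reaching 75%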
TRPM1 prom inh: inhibitors of MITF-driven TRPM1 promoter in melanoma cells | SK-MEL-5 TRPM1 promoter luciferase, 24 h | actives 0.83% (n = 330,000) | inhibition, % at 12.5 µM;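 active = mean inhibition across replicates of 60% or more, whatever share of single replicates reaches that level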
Peg3 promoter: Peg3 promoter activity inhibition; HeLa PEG-Prom luciferase reporter, luminescence, overnight; inhibition, % at 20 µM; actives 1.7% (n = 360,000); AID 588405;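 active = inhibition of at least 50% at 20 µM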
KKLEB tox: counter-screen for CF NF-kB inhibitors: cytotoxicity; KKLEB CF airway cells viability, ATPlite luminescence, overnight; active compounds read low; cells stimulated with P. aeruginosa culture filtrate; activity change (cytotoxicity), % at 5 µM; actives 0.36% (n = 360,000); AID 602141;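 active = corrected activity change at or below -50% at 5 µM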
CF NFkB block: cystic fibrosis NF-kB activation inhibition; inhibition, % at 5 µM; KKLEB NF-kB-GFP reporter, PAF-induced, GFP fluorescence overnight; actives 0.86% (n = 360,000); AID 588850;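 active = at least 50% inhibition at 5 µM, scaled per plate between neutral and stimulator controls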;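 note: PAF is a Pseudomonas aeruginosa culture filtrate used as stimulus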
Hits are given with their value. Rows were chosen to be rich in hits. Some 2.7% of all compounds tested hit in one or more screens of this group.

For Cc1ccc(S(=O)(=O)N(C)C)cc1NC(=O)COc1ccccc1C(=O)Nc1ccccc1 the results were HIF-2a inh inactive, Shn3 3UTR inh inactive, TRPM1 prom inh inactive, Peg3 promoter 60, KKLEB tox inactive and CF NFkB block inactive.
For CCCc1nc2c(C)cc(Br)cn2c1Cc1ccccc1C(F)(F)F the results were HIF-2a inh inactive, Shn3 3UTR inh inactive, Peg3 promoter inactive, KKLEB tox inactive and CF NFkB block inactive.
Screening O=C(Cn1cc(C(=O)c2ccco2)c2ccccc21)Nc1ccccc1F returned HIF-2a inh inactive, Shn3 3UTR inh 89.0, TRPM1 prom inh inactive, Peg3 promoter inactive, KKLEB tox inactive and CF NFkB block inactive.
Screening COCCNC(=O)C[C@@H]1C[C@H]2c3cc(NC(=O)Nc4ccc(F)cc4)ccc3O[C@H]2[C@H](CO)O1 returned HIF-2a inh inactive, Shn3 3UTR inh inactive, Peg3 promoter inactive, KKLEB tox inactive and CF NFkB block inactive.
`Cc1ccc(Nc2cc(C)nc(NCc3ccccc3)n2)cc1` gave HIF-2a inh inactive, Shn3 3UTR inh inactive, TRPM1 prom inh inactive, Peg3 promoter 73, KKLEB tox inactive and CF NFkB block inactive.
Screening CN(c1ccccc1)S(=O)(=O)c1cccc(NC(=O)c2ccc3ncsc3c2)c1 returned HIF-2a inh inactive, Shn3 3UTR inh 88, TRPM1 prom inh inactive, Peg3 promoter 57, KKLEB tox inactive and CF NFkB block inactive.
For CC(=O)Nc1cccc(-c2cc(NC(C)=O)c3ncc(-c4ccc(C(C)=O)cc4)n3c2)c1 the results were HIF-2a inh inactive, Shn3 3UTR inh inactive, Peg3 promoter inactive, KKLEB tox inactive and CF NFkB block inactive.
Screening CC1CNCCN1S(=O)(=O)c1cccc2cnccc12 (stereo unspecified) returned HIF-2a inh inactive, Shn3 3UTR inh inactive, TRPM1 prom inh inactive, Peg3 promoter inactive, KKLEB tox inactive and CF NFkB block inactive.
For Cc1cc2c(cc1C)N(Cc1ccc(Cl)cc1)C1=NCCCN12 the results were HIF-2a inh inactive, Shn3 3UTR inh inactive, TRPM1 prom inh inactive, Peg3 promoter 57, KKLEB tox inactive and CF NFkB block inactive.
Screening CCOC(=O)C1=CCN(S(=O)(=O)c2ccc(Br)cc2)C1c1ccccc1 (stereo unspecified) returned HIF-2a inh inactive, Shn3 3UTR inh inactive, Peg3 promoter inactive, KKLEB tox inactive and CF NFkB block inactive.
`O=C1NC[C@@H](CCCCN2CCN(Cc3ccccc3)C(=O)C2=O)N(CCC2CCCCC2)C1=O` gave HIF-2a inh inactive.
For CC1=C(C(=O)N(C(C)C)C(C)C)CC(CC(=O)NCCCCc2ccccc2)C(=O)N1Cc1ccc(C(C)(C)C)cc1 (stereo unspecified) the results were HIF-2a inh inactive, Shn3 3UTR inh inactive, Peg3 promoter inactive, KKLEB tox inactive and CF NFkB block inactive.
Screening CN(CCC#N)c1ccc(/C=C(\C#N)c2ccccn2)cc1 returned HIF-2a inh inactive, Shn3 3UTR inh inactive, TRPM1 prom inh inactive, Peg3 promoter inactive, KKLEB tox -52 and CF NFkB block inactive.
`COc1ccc2c(c1)[nH]c1c(=O)n(/N=C/c3ccc(OC)c(CN4CCCC4)c3)cnc12` gave HIF-2a inh inactive, Shn3 3UTR inh inactive, TRPM1 prom inh inactive, Peg3 promoter inactive, KKLEB tox inactive and CF NFkB block inactive.
For Cc1csc(-c2cc(C(=O)NCc3ccc(F)cc3)n[nH]2)c1 the results were HIF-2a inh inactive, Shn3 3UTR inh inactive, Peg3 promoter inactive, KKLEB tox inactive and CF NFkB block inactive.
For Clc1ccc(-c2nc3c4ccccc4ccn3c2Cc2ccsc2)cc1 the results were HIF-2a inh inactive.
Screening CCc1ccc(S(=O)(=O)/N=C2/C=C(Sc3ncn[nH]3)C(=O)c3ccccc32)cc1 returned HIF-2a inh 89.0, Shn3 3UTR inh 98.0, TRPM1 prom inh 70.0, Peg3 promoter 102.0, KKLEB tox inactive and CF NFkB block 80.6.
CCOC(=O)C1=CCC(c2ccccc2C)N(S(=O)(=O)c2ccc(C)cc2)C1 (stereo unspecified) was read as HIF-2a inh inactive, Shn3 3UTR inh inactive, Peg3 promoter inactive, KKLEB tox inactive and CF NFkB block inactive.
`O=C1C(Cl)=C(NS(=O)(=O)c2ccc([N+](=O)[O-])cc2)C(=O)c2ccccc21` gave HIF-2a inh inactive, Shn3 3UTR inh inactive, TRPM1 prom inh inconclusive, Peg3 promoter inactive, KKLEB tox inactive and CF NFkB block inactive.
